Test results: PubChem BioAssay (NCI)
This is part of a sample that, as a whole, favours compounds with a hit. Of some 83,000 tested, about 20% had one in any assay.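 Testing used 96-well plates and a 48-hour single-concentration exposure. Example: -40 means 40% of the starting cells died.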 Values without a mark were called inactive. Active and inactive are the calls of the source. Rule for the calls: active = growth percent below 10; inactive = the rest.

Experiments:
Experiment in all cases: NCI-60 one-dose screen, 48 h (100 = growth as untreated, 0 = no growth, -100 = all killed)
Conditions in all cases: 10 µM unless noted
[1] = tested on: EKVX NSCLC
[2] = tested on: SN12C renal
[3] = tested on: UO-31 renal
[4] = tested on: TK-10 renal
[5] = tested on: ACHN renal
[6] = tested on: CAKI-1 renal
[7] = tested on: CCRF-CEM leukemia
[8] = tested on: MOLT-4 leukemia
[9] = tested on: SR leukemia
[10] = tested on: RPMI-8226 leukemia
[11] = tested on: OVCAR-8 ovarian
[12] = tested on: OVCAR-5 ovarian
[13] = tested on: OVCAR-4 ovarian
[14] = tested on: SK-OV-3 ovarian
[15] = tested on: IGROV1 ovarian
[16] = tested on: HS 578T breast
[17] = tested on: NCI/ADR-RES ovarian
[18] = tested on: T-47D breast
[19] = tested on: OVCAR-3 ovarian

With `Cc1cc(=O)oc2cc(OCCCOc3ccc(/C=C/C(=O)Nc4ccc(Cl)cc4)cc3)ccc12` the growth [1] was 98.5%, the growth [2] was 84.4% and the growth [3] was 61.5%. For the same compound, the growth [4] was 118%, the growth [5] was 45.3% and the growth [6] was 59.6%. The growth [7] was 68.2%, the growth [8] was 87.3% and the growth [9] was 37.7%. It also gave a growth [10] of 70.7%, a growth [11] of 67.1% and a growth [12] of 84%. The growth [13] was 12.6%, the growth [14] was 90.4% and the growth [15] was 73.2%. The growth [16] was 46.2%, the growth [17] was 56.6% and the growth [18] was 47.2%.

For `C#Cc1nc(C2=C(C)/C(=N/OCc3ccccc3)CC2)cs1`, the growth [1] was 19.4%, the growth [2] was 66.6% and the growth [3] was -93.8% (active). The growth [4] was 158%, the growth [5] was 0.823% (active) and the growth [6] was -20.1% (active). The growth [7] was -30.2% (active), the growth [8] was 60.7% and the growth [9] was -52.4% (active). The growth [10] was -44.1% (active), the growth [11] was 21.2% and the growth [12] was 54.6%. For the same compound, the growth [13] was 16.7%, the growth [14] was -22.3% (active) and the growth [15] was -68.3% (active). For the same compound, the growth [19] was 74.2%, the growth [16] was 70.9% and the growth [17] was -3.32% (active). For the same compound, the growth [18] was 67.5%.

`COC(=O)C(Cc1ccccc1)NS(=O)(=O)/N=C1\NC(=O)NC1=C(Cl)Cl` (stereo unspecified) was tested, and the growth [1] was 104%, the growth [2] was 96.8% and the growth [3] was 81.3%. For the same compound, the growth [4] was 118%, the growth [5] was 98.1% and the growth [6] was 100%. For the same compound, the growth [7] was 37.8%, the growth [8] was 79.3% and the growth [9] was 82.9%. The growth [10] was 4.3% (active), the growth [11] was 102% and the growth [12] was 115%. It also gave a growth [13] of 112%, a growth [14] of 108% and a growth [15] of 101%. For the same compound, the growth [19] was 110%, the growth [16] was 100% and the growth [17] was 106%. For the same compound, the growth [18] was 68.4%.

For `Nc1c(C(=O)c2ccc(Br)cc2)oc2nc(-c3cnccn3)cc(-c3cccs3)c12`, the growth [1] was 102%, the growth [2] was 97.9% and the growth [3] was 87.1%. The growth [4] was 172%, the growth [5] was 103% and the growth [6] was 95.2%. For the same compound, the growth [7] was 100%, the growth [8] was 95% and the growth [9] was 91.7%. The growth [10] was 99.8%, the growth [11] was 103% and the growth [12] was 112%. It also gave a growth [13] of 96.3%, a growth [14] of 98.6% and a growth [15] of 97.4%. For the same compound, the growth [19] was 108%, the growth [16] was 101% and the growth [17] was 102%. The growth [18] was 91.4%.

With `C=CCn1c(SCC(=O)c2ccccc2)nnc1-c1c[nH]c2ccccc12` the growth [1] was 95.8%, the growth [2] was 92.7% and the growth [3] was 65.7%. For the same compound, the growth [4] was 144%, the growth [5] was 93.8% and the growth [6] was 83.1%. The growth [7] was 91.2%, the growth [8] was 92.8% and the growth [9] was 76.5%. The growth [10] was 86.6%, the growth [11] was 95.4% and the growth [12] was 103%. It also gave a growth [13] of 97.5%, a growth [15] of 88.4% and a growth [19] of 115%. It also gave a growth [16] of 97%, a growth [17] of 97.4% and a growth [18] of 95%.

For `CC(C)(C)Nc1nc2c(OCCc3ccccc3)cccn2c1-c1ccccc1Cl`, the growth [1] was 6.5% (active), the growth [2] was 0.779% (active) and the growth [3] was -14% (active). The growth [4] was 10.6%, the growth [5] was 4.1% (active) and the growth [6] was -6.8% (active). The growth [7] was 1.24% (active), the growth [8] was -21.5% (active) and the growth [9] was -14.6% (active). The growth [10] was -25.8% (active), the growth [11] was 9.35% (active) and the growth [12] was 10.9%. The growth [13] was 13.5%, the growth [14] was -22.7% (active) and the growth [15] was 5.74% (active). The growth [16] was -1.74% (active), the growth [17] was 5.82% (active) and the growth [18] was 10.3%.

Compound `O=C1c2c(c3c4cccnc4[nH]c3c3ccc4ccccc4c23)C(=O)N1CCO` has a growth [1] of 108%, a growth [2] of 84.4% and a growth [3] of 56.1%. The growth [4] was 127%, the growth [5] was 48.3% and the growth [6] was 42.6%. For the same compound, the growth [7] was 42.8%, the growth [8] was 31.7% and the growth [9] was 9.85% (active). It also gave a growth [11] of 78%, a growth [12] of 121% and a growth [13] of 105%. For the same compound, the growth [14] was 84.8%, the growth [15] was 67.7% and the growth [16] was 121%. For the same compound, the growth [17] was 87.2% and the growth [18] was 37.2%.

With `COc1ccc(-n2c(SCC(=O)Nc3ccc(-c4nc5ccccc5[nH]4)cc3)nc3ccccc3c2=O)cc1` the growth [1] was 53.1%, the growth [2] was 62.3% and the growth [3] was 73.5%. The growth [4] was 107%, the growth [5] was 54% and the growth [6] was 36.8%. For the same compound, the growth [7] was 25.7%, the growth [8] was 25.7% and the growth [9] was -4.97% (active). For the same compound, the growth [11] was 20.9%, the growth [12] was 68.5% and the growth [13] was -33.7% (active). For the same compound, the growth [14] was 136%, the growth [15] was 17.5% and the growth [19] was -34.8% (active). For the same compound, the growth [16] was 28.7%, the growth [17] was 32.5% and the growth [18] was -51.8% (active).
